D1 potentiator – Potentiators of Human D1 Dopamine Receptor: qHTS. D(1A) dopamine receptor (Homo sapiens), P21728. HEK293 TREx D1 cells, calcium flux, dopamine EC20 potentiation. 0.036% of 360,000 active. potentiation, % at 10 µM. AID 504651, 2011; in the data active = potentiation above about 30%
Target sequence (P21728 whole entry, looked up): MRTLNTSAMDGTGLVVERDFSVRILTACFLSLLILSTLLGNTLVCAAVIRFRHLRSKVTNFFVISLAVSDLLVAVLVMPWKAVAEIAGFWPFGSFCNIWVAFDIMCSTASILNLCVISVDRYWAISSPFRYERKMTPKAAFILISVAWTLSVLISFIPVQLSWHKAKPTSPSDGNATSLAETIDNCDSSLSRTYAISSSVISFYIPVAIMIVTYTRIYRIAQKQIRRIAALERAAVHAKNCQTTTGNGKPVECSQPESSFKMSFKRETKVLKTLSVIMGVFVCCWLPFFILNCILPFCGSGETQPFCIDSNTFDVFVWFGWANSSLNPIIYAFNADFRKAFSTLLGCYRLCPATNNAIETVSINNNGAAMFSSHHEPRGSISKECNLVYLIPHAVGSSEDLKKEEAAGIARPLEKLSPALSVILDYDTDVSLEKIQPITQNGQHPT
TRHR enhancer – qHTS for Small Molecule Agonists and Allosteric Enhancers of Human TRH Receptor: Primary Screen for Enhancers; Thyrotropin-releasing hormone receptor (Homo sapiens), P34981; TRHR cells, fluo-8 calcium fluorescence, EC20 TRH enhancement; enhancement, % at 2 µM; 0.66% of 360,000 active; in the data active = enhancement above about 30%
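Enhancer read-out: after compound pinning and an initial kinetic agonist-mode read, an EC20 of TRH (10 nM final) was injected and fluo-8 calcium signal (Ex 480/Em 530) followed at 1 s/cycle for 100 cycles in TRHR-expressing cells.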
TRHR ag – qHTS for Small Molecule Agonists and Allosteric Enhancers of Human TRH Receptor: Primary Screen for Agonists. TRHR cells, calcium flux fluo-8, FDSS agonist mode. activation, % at 2 µM. 0.18% of 360,000 active. AID 493084, 2011
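Fluo-8-loaded TRHR cells; 10 s baseline, compound added, kinetic Ca2+ fluorescence read 1/s, agonist mode.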
D1 ag – Allosteric Agonists of the Human D1 Dopamine Receptor: qHTS | HEK293 T-REx D1 cells, calcium flux, agonist mode | activation, % at 2 µM | 1% of 360,000 active | D(1A) dopamine receptor (Homo sapiens), P21728
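Inducible HEK293 T-REx D1 cells, force-coupled to calcium signalling, were plated at 4000 cells/well with tetracycline and held overnight at 30 C. After no-wash calcium dye loading, compound-evoked calcium rise over 180 s flagged agonists.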
D1 antagonist – Antagonist of Human D 1 Dopamine Receptor: qHTS | D(1A) dopamine receptor (Homo sapiens), P21728 | 3.2% of 360,000 active | activity change, negative = inhibition, % at 10 µM | HEK293 TREx D1 cells, calcium flux, dopamine EC80; hits give low values; in the data active = activity change below about -30%
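Calcium flux readout: force-coupled, inducible Hek293 Trex D1 line, cells induced overnight at 30 C with tetracycline, dye-loaded 30–90 min at RT. Antagonism scored against EC80 dopamine challenge given 180 s after compound.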
Large screens that a line does not name were inactive. Compounds with a hit are over-represented: about 4.7% of the library has one in this group of screens. Rule as the data show it, unless noted: active = activation above about 30%; inactive = the rest.

CSc1ncc(Cl)c(C(=O)Nc2c(C(=O)c3ccc(Cl)cc3)oc3ccccc23)n1	TRHR enhancer 47.3
Cn1c(=O)c2c(nc(SCC(=O)NCc3ccc4c(c3)OCO4)n2Cc2ccc(F)cc2)n(C)c1=O	D1 antagonist -36.8
O=C(N/N=C/c1sc(=O)n(Cc2ccc(Br)cc2)c1Cl)c1ccco1	D1 antagonist -49
Cc1cccc(NC(=O)N2CCCc3ccccc32)c1C	none
COc1ccc(C(=O)C2CCCN(Cc3ccc(C#CCCO)cc3)C2)cc1F (stereo not given)	D1 antagonist -37
COc1ccc(-c2nc(-c3cccc(C)c3)no2)cc1OC	none
O=C(NCc1ccccc1Br)c1cccc2c1C(=O)c1ccc(N3CCOCC3)cc1S2(=O)=O	D1 ag 37
Cc1cccc(N(C(=O)c2snc(C(N)=O)c2N)C(C(=O)NCC2CCCO2)c2ccc3ncccc3c2)c1 (stereo not given)	none
OCCN(CCO)c1nc(N2CCCCC2)c2nc(N(CCO)CCO)nc(N3CCCCC3)c2n1	TRHR ag 106.3, D1 ag 318.5, D1 antagonist -39.0
O=C(c1ccc2ccccc2c1)C1CCCN(S(=O)(=O)c2cccnc2)C1 (stereo not given)	D1 antagonist -53
Cc1cccc(-c2nc(CN3CCCC(C(=O)NC4CCCCCC4)C3)c(C)o2)c1 (stereo not given)	none
O=C(Nc1cccnc1)c1ccc(COc2cc(Cl)ccc2Cl)o1	none
Cc1cc(Br)ccc1NC(=O)COc1cc(=O)n(C)c2ccccc12	none
CCc1ccc(C(C)NC(=S)NCc2ccc(F)cc2)cc1 (stereo not given)	D1 ag 76
Cc1ccc(OCc2cc(C(=O)NC(C)Cc3cnccn3)no2)cc1C (stereo not given)	D1 antagonist -39.7
CCOc1ccc2[nH]c(=O)c(CN(Cc3cccs3)Cc3nnnn3C(C)(C)C)cc2c1	D1 antagonist -30
Fc1ccc(CSc2ccc(-c3ccco3)nn2)cc1	D1 antagonist -85
Cc1csc(NC(=O)c2ccoc2C)n1	none
Cc1cccc(N2CCN(C(=O)c3oc(=O)c4ccccc4c3-c3ccccc3)CC2C)c1 (stereo not given)	none
Cc1noc(/C=C/c2ccccc2F)c1S(=O)(=O)N1CCC(C(=O)N(C)Cc2ccco2)CC1	none
Cc1nc2ccccc2n1C1CCN(CC(=O)Nc2ccccc2Br)CC1	D1 ag 52
CC(=O)N1CCCc2cc(S(=O)(=O)N3CCCC(C(=O)Nc4cccc(F)c4)C3)ccc21 (stereo not given)	none
COc1ccc(NC(=S)NCc2cccnc2)cc1	D1 antagonist -31
Cc1ccc(NC(=O)C2(C)Cc3ccccc3C(=O)O2)c(C)c1 (stereo not given)	TRHR enhancer 50
CCOc1ccc(CNCc2c(C(=O)O)c(C)n(Cc3ccc(C)cc3)c2C)cc1	none
CCCOC(=O)c1c(-c2ccccc2)nc(CC)c(C(=O)SCC)c1CCC	D1 antagonist -48.0
Cc1ccccc1NC(=O)CN1CCC(n2nnc3ccccc32)CC1	none
FC(F)(F)c1cccc(NC(=S)NCC2COc3ccccc3O2)c1 (stereo not given)	D1 antagonist -35.1
CCCCNC(=O)c1sc2ncccc2c1-n1cccc1	none
Cc1cc2nc(-c3ccc(NC(=O)c4ccc(OCC(C)C)cc4)cc3)oc2cc1C	none
O=C(CSc1n[nH]c(-c2cccnc2)n1)Nc1ccccc1	none
S=C(NCC1CCCO1)Nc1cccc(Cl)c1 (stereo not given)	none
COc1cccc(-c2csc(N3CCN(C(=S)Nc4ccccc4OC)CC3)n2)c1	D1 antagonist -35
O=C(CO)N/N=C/c1ccccc1F	none
CC(OC(=O)c1cccc(S(=O)(=O)Nc2cccc(C(F)(F)F)c2)c1)C(=O)Nc1ccc2c(c1)OCCO2 (stereo not given)	D1 antagonist -36
CCOc1ccc(CCNC(=O)C(O)c2ccccc2)cc1 (stereo not given)	none
Cc1nc(N)c(Cc2ccccc2F)c(N)n1	D1 antagonist -35
